# Data from PubChem BioAssay (Tox21).
# Records with an inconclusive call do not appear. Unmarked numbers belong to inactive results. Active and inactive are the calls of the source. Calls come from the whole dose curve; as a rule, active = well fitted cell-killing curve with a large enough effect in the repeat runs; inconclusive = weak or mixed curves, or effect the other way; inactive = flat fitted curve, though single readings scatter.
# Experiment: Nuclear factor erythroid 2-related factor 2/antioxidant responsive element (Nrf2/ARE) small molecule agonists: qHTS cell viability counter screen in human keratinocytes (AID 1919968); note: nearly all actives have a fitted effect of over 55% in size
# Settings: KeratinoSens HaCaT ARE cells viability, CellTiter-Fluor, 24 h; series mostly up to 92.4 µM; activity change, negative = cytotoxicity: at the top concentration
# From the text: U.S. Tox21 Program National Center for Advancing Translational Sciences [NCATS] Division of Preclinical Innovation [DPI] U.S. Environmental Protection Agency [EPA] National Institutes of Environmental Health Sciences [NIEHS] National Toxicology Program [NTP] U.S. Food and Drug Administration [FDA] Tox21 Assay Overview: Oxidative stress has been implicated in the pathogenesis of a variety of diseases ranging from cancer to neurodegeneration. The antioxidant response element (ARE) signaling pathway plays an important role in the amelioration of oxidative stress. The KeratinoSens (Givaudan, Switzerland) is an in vitro test method which quantifies luciferase induction as a measure of activation of Keap1-Nrf2-antioxidationt/electrophile response element (ARE) dependant pathway in HaCaT human keratinocytes stably transfected with a selectable plasmid. The KeratinoSens assay is a cell-based assay with a reporter cell line to detect potential skin sensitizers by their ability to induce the Nrf2/ARE-response. The activation of the report gene under culture conditions can be detected by ONE-Glo Luciferase Assay System (Promega, Madison, WI). This cell line has been used to screen the Tox21 10K compound library to identify agonists that induce oxidative stress. The cytotoxicity of the Tox21 compound library against the KS-ARE cell line was tested in parallel by measuring the cell viability using CellTiter- Fluor assay system (Promega, Madison, WI) in the same wells.
# Tox21 Assay Protocol Summary: HaCaT derived cell line KeratinoSens were dispensed at 1,500 cells/5uL/well in 1536-well white wall/solid bottom plates using a Multidrop Combi (ThermoFisher Scientific, Waltham, MA) dispenser. After the assay plates were incubated at 37 C/5% CO2 for 5 h, 23 nL of compounds dissolved in DMSO, positive controls or DMSO only was transferred to the assay plate by a pintool workstation (Kalypsys, San Diego, CA). The plates were incubated at 37 C/5% CO2 for 23 h, followed by addition of 1uL/well of CellTiter-Fluor reagent into the assay plates using a Flying Reagent Dispenser (Aurora Discovery, San Diego, CA) for cell viability readout that measures cytotoxicity. After 1 h incubation at 37 C/5% CO2 the fluorescence intensity was measured using a ViewLux (PerkinElmer, Shelton, CT) plate reader.
# % is set by controls: 0 for no effect and ±100 for the full control effect; potency is the fitted concentration of half-maximal effect.
SMILES,"activity change, negative = cytotoxicity",Potency
CCc1c(C(=O)O)c(=O)cnn1-c1ccc(Cl)cc1,1.89%,
CCOC(/C=C(\C)CCC=C(C)C)OCC,0.317%,
C=C[Si](OC(=C)C)(OC(=C)C)OC(=C)C,4.54%,
Cn1cnc2c1c(=O)[nH]c(=O)n2C,,inactive
O=C(NCC1CCCCN1)c1cc(OCC(F)(F)F)ccc1OCC(F)(F)F (stereo not given),,inactive
O=C(O)c1cc(-c2ccccc2)nc2ccccc12,,inactive
O=C1OC(CN2CCOCC2)CN1/N=C/c1ccc([N+](=O)[O-])o1 (stereo not given),14.7% [at 42.5 µM],
[O-][n+]1ccc(Cl)cc1,8.13%,
O=Cc1ccc(Cl)cc1,-2.06%,
CC(C)(O)C(=O)c1ccc(OCCO)cc1,-3.9%,
CCCOC(C)=O,3.48%,
CCCCCC/C=C/C(=O)OC,-2.54%,
Nc1nc(N)nc(-c2ccccc2)n1,,inactive
CCCC(O)C(O)CO (stereo not given),-3.66%,
CSc1ccc(C(=O)c2[nH]c(=O)[nH]c2C)cc1,-1.13% [at 42.5 µM],
CC(C)CCOC(=O)c1ccccc1,1.76%,
O=CC1CC=CCC1 (stereo not given),1.99%,
N[C@@H](Cc1c[nH]c2ccc(O)cc12)C(=O)O,,inactive
CCCCOC(=O)CCS,1.64%,
COc1cc(/C=C/C(=O)O[C@H]2CC[C@]34C[C@]35CC[C@]3(C)[C@@H]([C@H](C)CCC=C(C)C)CC[C@@]3(C)[C@@H]5CC[C@H]4C2(C)C)ccc1O,4.1% [at 42.5 µM],

SMILES,"activity change, negative = cytotoxicity",Potency
COc1cc(C(=O)N2CCCCCCC2)cc(OC)c1OC,1.96% [at 42.5 µM],
c1ccc2sc(SSN3CCOCC3)nc2c1,,30.6 µM (active)
Nc1ccncc1N,-0.0421% [at 42.5 µM],
CCCCC1CCC(O)CC1 (stereo not given),1.22%,
CC1CCc2nccnc21 (stereo not given),-4.61%,
COc1cc2c(Nc3ccc(Br)cc3F)ncnc2cc1OCC1CCN(C)CC1,-1.94% [at 42.5 µM],
ClC(c1ccccc1)(c1ccccc1)c1ccccc1,6.11%,
CCOC(=O)OC(=O)OCC,-4.95%,
C(/C=C/C=C/Nc1ccccc1)=Nc1ccccc1,-0.565%,
CC(=O)S[C@H](C(=O)N[C@H]1Cc2ccccc2[C@H]2CCC[C@@H](C(=O)O)N2C1=O)C(C)C,0.0549%,
O=C(O)c1cc2ccccc2cc1O,,inactive
Cc1cncc(C)c1,0.33%,
CCC/C=C/C=O,,inactive
CNC(=O)NC,-0.8%,
COC(OC)C(C)c1ccccc1 (stereo not given),-1.3%,
Cc1cc(C)c(C(=O)O)c(C)c1,1.51%,
CCOC(=O)c1cc(=O)c2c(OCC(COc3cccc4oc(C(=O)OCC)cc(=O)c34)OC(=O)[C@@H](N)CCCCN)cccc2o1,0.307% [at 42.5 µM],
CCCCOCCOCCOCCCC,2.87%,
COC(=O)c1ccc2cc(C(=O)OC)ccc2c1,1.05% [at 19 µM],
CCn1c2ccccc2c2ccccc21,-23.9%,
